# PubChem BioAssay AID1476 (National Center for Advancing Translational Sciences (NCATS), 2009)
# Several values for one entry are separate records, joined by “and”; a condition that tells them apart may be missing. Equal values may be shown once. Screen size: about 200,000 compounds; about 4,500 (2.2%) were called active. Another 12% or so got no clear call; they are omitted. Calls follow the shape of the dose curve; as a rule, active = well fitted inhibition curve with a large enough effect; inconclusive = small, poorly fitted or top-dose-only effect, or effect the other way; inactive = flat fitted curve, though single readings scatter. The sample as a whole holds a higher share of actives than the screen did. Where a structure was tested more than once in an assay, its records may differ in their call.
# Target: Cruzipain (Trypanosoma cruzi) (UniProt P25779)
# Sequence (P25779 123-467 limits assumed): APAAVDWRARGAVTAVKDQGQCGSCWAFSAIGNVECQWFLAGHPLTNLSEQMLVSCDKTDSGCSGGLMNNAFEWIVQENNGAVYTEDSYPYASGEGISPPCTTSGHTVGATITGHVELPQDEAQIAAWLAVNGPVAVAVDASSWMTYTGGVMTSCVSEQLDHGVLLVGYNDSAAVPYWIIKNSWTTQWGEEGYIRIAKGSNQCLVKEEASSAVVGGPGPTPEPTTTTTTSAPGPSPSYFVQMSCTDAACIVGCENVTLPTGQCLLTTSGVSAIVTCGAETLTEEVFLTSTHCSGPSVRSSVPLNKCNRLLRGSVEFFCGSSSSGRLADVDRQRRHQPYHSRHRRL
# Assay: qHTS Assay for Promiscuous and Specific Inhibitors of Cruzain (without detergent); also: nearly all actives have a fitted effect of over 40% in size
# Details: purified cruzain, Z-FR-AMC fluorescence, no detergent
# Description: Cruzain is a cysteine protease from the tropical parasite Trypanosoma cruzi. Dual qHTS experiment was performed against the NCGC compound collection in order to 1) identify novel inhibitors of the enzyme and 2) profile the compound collection for promiscuous inhibitors operating via colloidal aggregation (by performing detergent-free and detergent-containing comparison screens). Cruzain was assayed by the use of fluorogenic coumarin-based substrate Z-FR-AMC: proteolytic cleavage releases AMC, whose fluorescence is measured at 360 nm excitation and 450 nm emission. Purified cruzain was supplied by the labs of Prof. James McKerrow and Brian Shoichet, UC San Francisco.
# This assay had 0.00005% Triton X-100 concentration. See also releated assay "qHTS Assay for Promiscuous and Specific Inhibitors of Cruzain (with detergent)" with 0.01% Triton X-100.
# See following references for additional details:
# Assay Provider: Shoichet, Brian; University of California, San Fancisco
# Screening Center PI: Austin, C.P.
# Screening Center: NIH Chemical Genomics Center [NCGC]
# Buffer: 100 mM Sodium Acetate, pH 5.5, 5 mM DTT, Triton X-100 concentration: 0.01%.
# Buffer in columns 3 and 4 as negative control (no enzyme).
# Substrate solution: 2 uM final concentration of Z-FR-AMC (catalog number I-1160, Bachem) dispensed throughout the plate.
# Enzyme: 1.5 nM Cruzain final concentration in columns 1, 2, 5-48. Column 1 is neutral (100% activity). Column 2 contained titration of covalent inhibitor K11777, starting concentration 1 mM, then 1:2 dilution in duplicate).
# Three uL of enzyme or buffer were dispensed to 1536-well Greiner black solid bottom plates. Compounds and controls (23 nL) were transferred via Kalypsys PinTool. The plates were incubated for 15 min at room temperature, and then 1 uL of substrate solution was added to start the reaction. The plates were immediately transferred to and read 4 times every 30 seconds for 2 min on ViewLux High-throughput CCD imager (Perkin-Elmer) using 360 nm excitation and 450 nm emission fluorescence protocol. The fluorescence intensity difference between the third and the first time points (time lapse of 60 seconds) was used to compute reaction progress.
# Potency is read from the fitted curve at half-maximal effect.
SMILES,"max response, negative = inhibition",Potency
COc1cc2c(=O)c(S(=O)(=O)c3ccc(C(C)C)cc3)cn(Cc3ccccc3C)c2cc1OC,19.9% (inactive),
Cc1ccc2nc(CNC(=O)c3ccccc3)[nH]c2c1,6.98% (inactive),
CSc1nc(Nc2ccc(F)cc2)cc(-c2ccccc2)n1,-2.64% (inactive),
C[C@@H]1C(c2ccc(F)cc2)=NN(c2ccc(Br)cc2)[C@H]1C(=O)N1CCOC1=O,,22.4 µM (active)
Cc1[nH]c2ccccc2c1C(=O)COC(=O)C(C)C,3.26% (inactive),
Cc1ccc(C)c(OCC(=O)Nc2sc3c(c2C#N)CCCC3)c1C,-0.311% (inactive),
COC(=O)c1c(NC(=O)CCCOc2ccccc2)sc2c1CCC(C)C2 (centres undefined),0.0824% (inactive),
CNC(=O)/C(=C\C=C\c1ccccc1)NC(=O)c1ccc([N+](=O)[O-])cc1,1.75% (inactive),
COc1c(Cl)cc(Cl)cc1C(=O)Nc1cccc2cccnc12,-4.23% (inactive),
CCOc1ccc(S(=O)(=O)c2cn(Cc3ccc(OC)cc3)c3ccc(F)cc3c2=O)cc1,0.948% (inactive),
C=CC(C1=CC(=O)C=CC1=O)c1ccc(O)cc1 (centres undefined),-6.77% (inactive),
Cc1c(C)n(Cc2ccc(Cl)cc2)c2ccc(C(=O)NCCc3ccc(S(N)(=O)=O)cc3)cc12,-27.4% (inactive),
CC(=O)c1c(C)[nH]c(C(=O)OCC(=O)Nc2sc3c(c2C#N)CCCC3)c1C,11.6% (inactive),
CCN(CC)S(=O)(=O)c1ccc2c(c1)nc(CN(C)C(=O)Nc1ccc(Cl)cc1)n2C,2.49% (inactive),
COc1ccc(C2=NN(C(=O)c3cccnc3)C(c3ccccc3)C2)cc1 (centres undefined),7.92% (inactive),
COc1ccc(NC(=O)CCNS(=O)(=O)c2ccc3c(c2)CCCC(=O)N3)cc1Cl,-2.51% (inactive),
Cc1cc(C)c(C2C3=C(Nc4c2c(C)nn4-c2ccccn2)c2ccccc2C3=O)c(C)c1 (centres undefined),,12.6 µM (active)
Cc1oc2ncnc(N3CCOCC3)c2c1C(=O)NCCc1ccccc1,3.49% (inactive),
CC(C)c1ccc2c(c1)c(SC(C)(C)C)c(CC(C)(C)C(=O)O)n2Cc1ccc(Cl)cc1,1.55% (inactive),7.94 µM (active)
COc1ccc(CCNc2ncnc3onc(-c4ccc(Cl)cc4)c23)c(OC)c1,-2.97% (inactive),
O=C(NC(=S)Nc1ccc2oc(=O)ccc2c1)c1ccc(-c2cccc(Cl)c2Cl)o1,,5.01 µM (active)
CC(=O)Nc1c(C)nn(-c2ccccc2)c1N1CCC(C(=O)Nc2cc(Cl)ccc2C)CC1,-5.38% (inactive),

SMILES,"max response, negative = inhibition",Potency
COc1ccc(NC(=O)Cn2c(=O)n(CCC(C)C)c(=O)c3cccnc32)cc1Cl,-5% (inactive),
CC(=O)c1ccc(NC(=O)CSc2nnc(NC(=O)Nc3ccccc3)s2)cc1,10.4% (inactive),
Cc1nnc(N2CCCC(C(=O)NCCN(C)C)C2)c2nn(-c3ccccc3)c(C)c12 (centres undefined),-14.7% (inactive),
O=C(OCN1C(=O)c2ccccc2C1=O)/C(=C\c1ccco1)NC(=O)c1ccccc1,,0.398 µM (active)
O=C(/C=C/c1ccccc1)c1ccccc1O,9.27% (inactive) and -2.28% (inactive),
COc1ccc(C(=O)Nc2ccccc2C(=O)N/N=C/c2ccccc2OC)cc1,,25.1 µM (active)
CCCOC(=O)c1cc2ccccc2oc1=O,-4.88% (inactive),
Cc1c(Cl)cccc1-c1ccc(CNCCCSc2nnnn2C)o1,-7.09% (inactive),
Cc1nn(C)c2c1c(C(F)(F)F)cc(=O)n2C(C)C(=O)NCc1ccc(Cl)cc1 (centres undefined),-3.11% (inactive),
COc1ccc(-c2nnc(SC(=O)N3c4ccccc4Sc4ccccc43)o2)cc1,,31.6 µM (active)
Cc1ccccc1NC(=O)CCOc1ccccc1,-3.79% (inactive),
CN1CCN(C2(CNC(=O)COc3ccc(C(C)(C)C)cc3)CCCCC2)CC1,-0.272% (inactive),
OCCNc1nc2ccccc2[nH]1,-0.339% (inactive),
Cc1ccc(O)c(NC(=O)COc2cc(C)ccc2C)c1,,31.6 µM (active)
O=c1c(O)c(Br)ccc2c(Br)c(O)c(O)c(O)c12,-27.1% (inactive),
COc1ccccc1/C=C/c1nc(C#N)c(NC(C)c2ccccc2)o1 (centres undefined),-27.6% (inactive),
CCS(=O)(=O)c1ncc(N(Cc2ccc(F)cc2)Cc2ccco2)c(C(=O)Nc2cc(C)ccc2C)n1,-19.1% (inactive),
O=C(NCCc1ccccc1)/C(=C\c1ccc([N+](=O)[O-])cc1)NC(=O)c1ccccc1,-28.6% (inactive),
CCOC(=O)c1ccccc1NC(=O)CCc1c(C)nc2c(c1C)c(=O)n(C)c(=O)n2C,-1.55% (inactive),
O=C(COC(=O)/C=C/c1cn(-c2ccccc2)nc1-c1cccnc1)Nc1ccc(Cl)cc1Cl,,10 µM (active)
COc1ccc(C2Sc3ccccc3NC3=C2C(=O)c2ccccc23)c(OC)c1OC (centres undefined),-2.6% (inactive),
